SMN2 splice enh = SMN2 splice variant enhancement | Potency, µM (highest dose often 46.1 µM), for inactives: at the highest dose activity change, positive = activation, actives largely listed as activators | actives 2.8% (n = 210,000) | HEK293 SMN2-luciferase splicing reporter, luminescence, 30-36 h; further: % of control where 0% means no effect; nearly all actives have a fitted effect of over 55% in size
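qHTS luciferase splicing reporter: luminescence rises when SMN2 exon 7 is included in transfected HEK293 cells. Compound exposure lasted 30-36 h at 37C, with 4.5 mM final sodium butyrate as control, followed by a ONE-Glo read.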
Rab9 promoter act = activators of Rab9 promoter; Huh7 Rab9 promoter-luciferase reporter, luminescence, 24 h; Potency, µM (series often up to 9.22 µM), without a hit: top-dose activation, negative = inhibition, usual class: activators; actives 2.8% (n = 320,000); AID 485297; further: % of control where 0% means no effect; nearly all actives have a fitted effect of over 60% in size
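Cell-based reporter: Huh7 stable for Rab9 promoter-driven luciferase, plated in reduced-serum medium with 10% FBS at 1500 cells/well, compound-treated 24 h at 37 °C, luminescence read after 10 min reagent.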
FLuc modulator = firefly luciferase modulation, counter-screen for miR-21 project; purified FLuc, Km substrates, luminescence inhibition; Potency, µM (top dose mostly 57.5 µM), inactives show top-dose activity change, negative = inhibition, usual class: inhibitors; P08659; actives 6.9% (n = 360,000);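 further: plate controls were vehicle for no effect and reference inhibitor for full effect; nearly all actives have a fitted effect of over 55% in size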
Target sequence (P08659 whole entry, looked up): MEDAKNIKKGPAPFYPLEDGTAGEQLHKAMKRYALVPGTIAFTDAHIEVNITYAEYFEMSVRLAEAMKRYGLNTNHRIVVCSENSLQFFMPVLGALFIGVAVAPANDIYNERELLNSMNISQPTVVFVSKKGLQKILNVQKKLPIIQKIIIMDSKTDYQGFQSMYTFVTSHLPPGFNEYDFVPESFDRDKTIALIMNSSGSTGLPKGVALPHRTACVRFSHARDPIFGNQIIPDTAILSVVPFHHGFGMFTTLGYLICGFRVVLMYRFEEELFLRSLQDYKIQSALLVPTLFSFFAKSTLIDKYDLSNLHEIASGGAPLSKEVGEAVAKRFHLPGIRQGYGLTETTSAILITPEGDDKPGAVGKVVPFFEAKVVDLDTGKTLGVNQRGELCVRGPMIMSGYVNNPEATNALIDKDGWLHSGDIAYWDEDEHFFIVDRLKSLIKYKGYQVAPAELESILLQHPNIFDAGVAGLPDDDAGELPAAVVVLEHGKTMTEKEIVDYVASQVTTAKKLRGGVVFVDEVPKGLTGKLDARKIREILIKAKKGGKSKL
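Purified P. pyralis luciferase (10nM final) with 10uM D-luciferin and 10uM ATP (Km levels) in 50mM Tris acetate pH 7.5, 10mM Mg acetate, 0.01% Tween-20, 0.05% BSA; qHTS 6-point titration, ~60 µM downward; luminescence read.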
Luc counter = blocks Kinase-Glo luciferase, a counter-screen artifact. Potency, µM (titrated, usually from 38.3 µM), for the others: top-dose activity change, negative = inhibition, usual class: inhibitors. actives 0.28% (n = 200,000). Kinase-Glo luciferase, ATP luminescence, 8 min. Q27757. AID 1379; further: on the % scale 0 is the no-effect control and ±100 the full control effect; nearly all actives have a fitted effect of over 60% in size
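Compounds were added to a substrate mix at pH 7.2 (50 mM imidazole, 10 uM ATP, within the enzyme's linear range), followed by Kinase-Glo detection reagent; luminescence was measured after 8 minutes at ambient temperature.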
NPC1 promoter act = activates the NPC1 promoter; Huh7 NPC1 promoter luciferase reporter, 24 h; Potency, µM (doses to about 9.22 µM), without a hit: at the highest dose activation, usual class: activators; actives 2.4% (n = 320,000); AID 485313; further: % of control where 0% means no effect; nearly all actives have a fitted effect of over 60% in size
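Stably transfected Huh7 (NPC1 promoter→luciferase), 1500 cells/well in Opti-MEM + 10% FBS, 2 h settle, then compound 24 h at 37 °C. Luminescence after 10 min with Amplite reagent.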
ELG1 genotoxic = genotoxicity induction in ELG1-luciferase HEK293T cells. HEK293T ELG1-luciferase reporter, luminescence, 16 h. actives 1.3% (n = 330,000). Potency, µM (highest dose often 46 µM), for inactives: at the highest dose activity change, positive = activation, usual class: activators. AID 504466; further: % of control where 0% means no effect; nearly all actives have a fitted effect of over 60% in size
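Quantitative HTS format in 1536-well plates. HEK293T ELG1-luciferase reporter cells receive test compound and are incubated 16 hr at 37 °C, 5% CO2; ONE-Glo added, 30 min room temperature, then luminescence read.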
* hit, by the source's call; ? = inconclusive; nt = no result shown; [ ] = dose if it differs, or a comment. Most compounds without a hit are left out; they make up all but 7.4% or so of the library. The call rests on the fitted dose curve; in most records, active means well fitted curve in the direction sought with a large enough effect; inconclusive means small, poorly fitted or top-dose-only effect, or another doubt; inactive means no such curve, though single readings can be large; an effect the other way counts as inactive or inconclusive. Potency means the concentration at half of the fitted maximal effect.

SMILES	SMN2 splice enh	Rab9 promoter act	FLuc modulator	Luc counter	NPC1 promoter act	ELG1 genotoxic
CN(CCOc1ccc(C=C2C(=O)NC(=O)NC2=O)cc1)c1ccccn1	3.6%	-3.7%	?	-1.5%	-1.4%	14.6%
O=C(Nc1ccc(Cl)cc1)OC1CN2CCC1CC2 (configuration not stated)	nt	?	15.1µM*	nt	?	?
Cc1ccc(NC(=O)OC(C)CNC(=O)Oc2cccc(C)c2)cc1 (configuration not stated)	-3.0%	25.1%	23.9µM*	-1.3%	16.2%	-11.8%
O=C(Nc1ccc2c(c1)OCCO2)c1cccn(Cc2ccccc2)c1=O	nt	nt	10.7µM*	nt	nt	nt
Nc1ccccc1C(=O)OCCOc1ccccc1	7.94µM*	0.398µM*	0.601µM*	12.7%	0.355µM*	0.92µM*
Cc1cccc(N2CCc3c2nc2ccccc2c3N)c1	-4.7%	6.7%	21.3µM*	0.3%	24.0%	-18.3%
C=CCOC(=O)c1ccccc1N	-1.7%	1.7%	-1.7%	nt	1.5%	3.4%
Cc1cc(C=C2C(=O)N(C)C(=S)N(C)C2=O)c(C)n1C1CCCC1	-13.7%	-8.6%	2.39µM*	-4.3%	-0.2%	?
CC(C)C[C@H]1C(=O)N2CCC[C@@H]2[C@@]2(O)O[C@](NC(=O)[C@@H]3C=C4c5cccc6[nH]cc(c56)C[C@@H]4N(C)C3)(C(C)C)C(=O)N12	4.5%[20.6 µM]	nt	nt	-6.8%[17.1 µM]	nt	nt
CC(=O)[O-].CC(=O)[O-].CC(=O)[O-].[Cr+3]	-16.4%	nt	nt	nt	nt	nt
COc1ccc(/C=C2\Oc3cc(OC(=O)N4CCOCC4)ccc3C2=O)c(OC)c1	nt	1.0%	?	nt	2.8%	-5.1%
CCC1CN2CCC1CC2C(O)c1ccnc2ccc(OC)cc12 (configuration not stated)	-11.2%	nt	nt	-3.7%	nt	nt
CCN1C(=O)C(=C2C=C(C)OC(C)=C2)C(=O)N(CC)C1=S	8.5%	-1.1%	-2.8%	2.5%	-3.6%	3.7%
COc1ccc(NC2CC(=O)N(C(C)C)C2=O)cc1 (configuration not stated)	15.8µM*	3.16µM*	15.1µM*	-2.0%	?	4.11µM*
CCOc1ccc(N2C(=O)/C(=C/c3ccco3)C(=O)NC2=S)cc1	nt	-2.2%	?	nt	-2.3%	-2.4%
CCCCNC(=O)Nc1ccc(C(O)(C(=O)OC)C(F)(F)F)cc1 (configuration not stated)	nt	13.2%	?	nt	13.1%	15.8%
N#Cc1cccc(NC(=O)c2sc3nc4c(cc3c2N)N2CCC4CC2)c1	nt	nt	12µM*	nt	nt	nt
Cc1cc(N2CCOCC2)nc2ccc(NC(=O)CCC(=O)N3CCC4(CC3)OCCO4)cc12	nt	18.9%	15.1µM*	nt	25.9%	12.4%
CC[C@@H]1[C@@H]2Cc3ccc(O)cc3[C@@]1(CC)CCN2C	1.1%[9.22 µM]	nt	nt	-3.3%[7.66 µM]	nt	nt
COC(=O)N(C)c1ccc(C(O)(C(=O)OC)C(F)(F)F)cc1 (configuration not stated)	2.0%	-1.5%	1.0%	-3.6%	-2.3%	-3.3%
COc1ccc(C(=O)Nc2nnc(S(=O)(=O)N(CC(C)C)c3ccc(C)cc3)s2)cc1OC	nt	nt	8.49µM*	nt	nt	nt
CCCc1cc2c(n1Cc1cccc(Cl)c1)C(C)C1CN(C(=O)c3ccccc3)C(C)(C(=O)OC)C21 (configuration not stated)	-24.7%	nt	nt	-7.5%	nt	nt
CCOC(=O)c1ccccc1C(=O)OCC	-5.9%	nt	nt	nt	nt	nt
O=[N+]([O-])/C=C/c1ccccc1	2.2%	nt	nt	nt	nt	nt
CC(=O)c1ccc(OC(=O)N(C)c2ccccc2)cc1	15.8µM*	?	-17.7%	4.0%	?	?
SMILES	SMN2 splice enh	Rab9 promoter act	FLuc modulator	Luc counter	NPC1 promoter act	ELG1 genotoxic
CCN(CC)c1ccc(/C=C2/C(=O)NC(=O)N(CC3CCCO3)C2=O)cc1 (configuration not stated)	-6.2%	8.0%	16.9µM*	-8.7%	-0.3%	7.1%
COc1cccc(NP(=O)(Oc2ccccc2)Oc2ccccc2)c1	nt	-5.8%	-2.1%	nt	-17.6%	-1.9%
ClCc1ccccc1	3.0%	nt	nt	nt	nt	nt
COc1cc2ccccc2c2cc([N+](=O)[O-])oc12	-77.6%[9.22 µM]	nt	nt	-3.0%[7.66 µM]	nt	nt
CCc1nnc(NC(=O)CSc2ccc(-c3ccco3)nn2)s1	-25.8%	-0.5%	15.1µM*	-3.9%	0.4%	10.0%
CNC(=O)Oc1ccc2c(c1)C(=O)c1ccccc1CO2	-57.9%	-4.3%	10.7µM*	-3.7%	1.7%	14.8%
Cc1cccc(-n2c(/C=C/c3ccccc3O)nc3ccccc3c2=O)c1	-39.4%	nt	-0.4%	nt	nt	nt
CN1C(=O)C(=Cc2ccc(N3CCCCCC3)o2)C(=O)N(C)C1=S	19.8%	?	10.7µM*	-13.1%	?	?
Nc1c(C(=O)Nc2ccc(F)c(Cl)c2)sc2nc3c(cc12)N1CCC3CC1	-44.6%	nt	8.49µM*	nt	nt	nt
CC(C)(C)c1ccc(C(=O)NC(=S)Nn2cnnc2)cc1	nt	23.5%	19µM*	nt	19.8%	0.7%
Cc1nc2ccc(NC(=O)c3ccc(Cl)s3)cc2s1	14.1µM*	1.58µM*	?	-4.4%	3.16µM*	9.2µM*
Cc1cc(/C=C2\C(=O)NC(=S)N(C)C2=O)c(C)n1C1CCCCC1	1.1%	-4.0%	0.477µM*	-3.1%	-2.2%	?
Cc1cc(C(=O)CS(=O)(=O)c2ccccc2)cc(C)c1OC(=O)N(C)C	10µM*	0.794µM*	6.75µM*	-25.6%	3.16µM*	2.6%
CCOc1ccc(NC(=O)c2cccn(Cc3cccc(Cl)c3)c2=O)cc1	nt	nt	16.9µM*	nt	nt	nt
CCOc1ccc(NC(=O)c2c(C)nn(Cc3ccccc3)c2Cl)cc1	nt	0.0%	5.2%	nt	-2.4%	?
C=CC(=O)OCC	-2.2%	nt	nt	nt	nt	nt
C=CCc1ccc(OCCn2nnc3ccccc32)c(OC)c1	nt	3.98µM*	10.7µM*	nt	2.82µM*	16.4µM*
O=P(O)(O)c1ccccc1 (tested in a mixture with another compound)	-7.1%[9.22 µM]	nt	nt	-5.0%[7.66 µM]	nt	nt
CCN1C(=O)C(=Cc2ccc(C)s2)C(=O)N(CC)C1=S	20µM*	18.2%	?	-8.7%	?	?
O=C1c2ccccc2-c2c1nc1c([n+]2[O-])CCCC1	25.9%	3.55µM*	0.8%	-2.2%	24.9%	?
O=P(Nc1cccnc1)(Oc1ccccc1)Oc1ccccc1	3.98µM*	0.0%	-3.2%	-4.6%	-0.3%	0.4%
O=S(=O)(Cl)c1ccccc1	2.7%	nt	nt	nt	nt	nt
CN(CC(=O)N1CCc2ccccc21)S(=O)(=O)c1cccs1	11.2µM*	3.55µM*	12µM*	-3.8%	2.82µM*	10.3µM*
COc1ccc(OCCOc2cccc(C=C3C(=O)NC(=O)NC3=O)c2)cc1	nt	0.112µM*	8.49µM*	nt	0.316µM*	0.9%
